Results filed as inconclusive are left out. Activity calls are given as the source filed them. Unless noted, calls follow the shape of the dose curve; as a rule, active = well fitted curve in the direction sought with a large enough effect; inconclusive = small, poorly fitted or top-dose-only effect, or another doubt; inactive = no such curve, though single readings can be large; an effect the other way counts as inactive or inconclusive.
Legend:
CAOV3 = assay: Primary qHTS to identify gynecologic anti-cancer compounds using libraries of approved drugs and bioactive compounds (AID 1345084); settings: Gynecologic cancer cell panel viability, ATPlite luminescence, 48 h; series mostly up to 57.5 µM; also: nearly all actives have a fitted effect of over 55% in size; also: potency is read from the fitted curve at half-maximal effect
In short: (§1)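 In this quantitative HTS, cell killing is estimated from loss of ATP-dependent luciferase light. Cells see five compound concentrations over a 48 h exposure.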

CASKI = assay: as above; settings: Gynecologic cancer cell panel viability, ATPlite luminescence, 48 h; series mostly up to 57.5 µM
In short: as §1

Es-2 = assay: as above; settings: Gynecologic cancer cell panel viability, ATPlite luminescence, 48 h; series mostly up to 57.5 µM
In short: as §1

HeLa = assay: as above; settings: Gynecologic cancer cell panel viability, ATPlite luminescence, 48 h; series mostly up to 57.5 µM
In short: as §1

Hek293T = assay: as above; settings: Gynecologic cancer cell panel viability, ATPlite luminescence, 48 h, control line for the selectivity index; series mostly up to 57.5 µM
In short: as §1

JEG-3 = assay: as above; settings: Gynecologic cancer cell panel viability, ATPlite luminescence, 48 h; series mostly up to 57.5 µM
In short: as §1

OV90 = assay: as above; settings: Gynecologic cancer cell panel viability, ATPlite luminescence, 48 h; series mostly up to 57.5 µM
In short: as §1

Tov-21-G = assay: as above; settings: Gynecologic cancer cell panel viability, ATPlite luminescence, 48 h; series mostly up to 57.5 µM
In short: as §1

Tov112D = assay: as above; settings: Gynecologic cancer cell panel viability, ATPlite luminescence, 48 h; series mostly up to 57.5 µM
In short: as §1

[1] = Drug repurposing screens with cells derived from glioblastoma tumor samples (AID 1345199); settings: GBM patient neurospheres viability, ATP luminescence, 48 h; also: nearly all actives have a fitted effect of over 40% in size; also: potency is read from the fitted curve at half-maximal effect; as to activity, negative = cell killing: % is scaled to controls: 0 for no effect and ±100 for the full control effect
In short: (§2)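 Primary testing used CD133+ neurospheres from four GBM patients, seven concentrations, 48 h exposure and ATP-based viability; confirmation added three slower-growing patient lines.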

PA-1 = assay: Primary qHTS to identify gynecologic anti-cancer compounds using libraries of approved drugs and bioactive compounds (AID 1345084); settings: Gynecologic cancer cell panel viability, ATPlite luminescence, 48 h; series mostly up to 57.5 µM; also: nearly all actives have a fitted effect of over 55% in size; also: potency is read from the fitted curve at half-maximal effect
In short: as §1

[2] = biological target: Nuclear receptor subfamily 1 group I member 2 (Rattus norvegicus) (UniProt Q9R1A7); assay: qHTS assay for small molecule activators of the rat pregnane X receptor (rPXR) signaling pathway (AID 651751; call rule not given here; also: 0% is about no effect); settings: rPXR reporter cells, luciferase (One-Glo), 24 h
Chain of Nuclear receptor subfamily 1 group I member 2 (Rattus norvegicus) (Q9R1A7 whole entry, looked up): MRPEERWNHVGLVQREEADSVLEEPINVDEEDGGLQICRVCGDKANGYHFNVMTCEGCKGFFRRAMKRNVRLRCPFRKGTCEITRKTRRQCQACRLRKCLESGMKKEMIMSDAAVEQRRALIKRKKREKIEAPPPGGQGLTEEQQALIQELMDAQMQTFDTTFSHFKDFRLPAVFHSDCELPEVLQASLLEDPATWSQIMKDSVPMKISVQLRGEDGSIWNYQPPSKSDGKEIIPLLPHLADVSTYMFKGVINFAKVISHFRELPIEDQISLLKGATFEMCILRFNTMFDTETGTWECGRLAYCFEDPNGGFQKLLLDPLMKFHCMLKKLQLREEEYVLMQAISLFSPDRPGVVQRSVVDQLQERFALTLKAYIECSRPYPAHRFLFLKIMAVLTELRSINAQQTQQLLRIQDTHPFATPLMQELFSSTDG

[3] = qHTS assay for small molecule activators of the human pregnane X receptor (PXR) signaling pathway (AID 720659; call rule not given here; also: 0% is about no effect); settings: DPX-2 HepG2 CYP3A4-luciferase, 24 h; series mostly up to 92.3 µM
SKOV3 = assay: Primary qHTS to identify gynecologic anti-cancer compounds using libraries of approved drugs and bioactive compounds (AID 1345084); settings: Gynecologic cancer cell panel viability, ATPlite luminescence, 48 h; series mostly up to 57.5 µM; also: nearly all actives have a fitted effect of over 55% in size; also: potency is read from the fitted curve at half-maximal effect
In short: as §1

astro = assay: Drug repurposing screens with cells derived from glioblastoma tumor samples (AID 1345199); settings: viability, ATP luminescence, 48 h; series mostly up to 45.9 µM; also: nearly all actives have a fitted effect of over 40% in size; also: potency is read from the fitted curve at half-maximal effect; as to activity, negative = cell killing: % is scaled to controls: 0 for no effect and ±100 for the full control effect
In short: as §2

[4] = qHTS assay to identify inhibitors of the type 1 interferon - major histocompatibility complex class I in skeletal muscle: Counter screen cell viability and HiBit confirmation (AID 1347412); settings: iHSKM muscle cells + IFN-b, HiBiT or CellTiter-Glo, 24 h; also: potency is read from the fitted curve at half-maximal effect; nearly all actives have a fitted effect of over 60% in size
In short: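 HLA-B*08:01–HiBiT knock-in immortalized human myoblasts (C25cl48) stimulated with 4.0 ng/ml human IFN-beta and dosed with compound in a 12-point 1:3 titration (top final 46 uM). After 24 hrs at 37 C, HiBiT lytic luminescence or CellTiter Glo ATP read out.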

[5] = at 20 µM (top of the series), tumour line C
[6] = at 45.9 µM (top of the series), tumour line B
[7] = at 45.9 µM (top of the series), tumour line D
[8] = at 46 µM (top of the series), tumour line A
[9] = at 46.1 µM (top of the series), tumour line C

C#CC1(O)CC[C@H]2[C@@H]3CCC4=CCCC[C@@H]4[C@H]3CC[C@@]21C (stereo not given in full)
active: Potency ([1]; tumour line A) 11200 nM
inactive: Potency (CAOV3) | Potency (CASKI) | Potency (Es-2) | Potency (HeLa) | Potency (Hek293T) | Potency (JEG-3) | Potency (OV90) | Potency (Tov-21-G) | Potency (Tov112D) | activity, negative = cell killing [1, 5] -10.1%

Nc1cc(-c2ccncc2)c[nH]c1=O
inactive: Potency (CAOV3) | Potency (CASKI) | Potency (Es-2) | Potency (HeLa) | Potency (Hek293T) | Potency (JEG-3) | Potency (OV90) | Potency (PA-1) | Potency (Tov-21-G) | Potency (Tov112D) | activity, negative = cell killing [1, 6] -15% | activity, negative = cell killing [1, 7] 3.16% | activity, negative = cell killing [1, 8] -22.8% | activity, negative = cell killing [1, 9] -16.3% | max response [2] -2.86% | outcome [3]

CN(C)CCn1nnnc1SCC1=C(C(=O)O)N2C(=O)[C@@H](NC(=O)Cc3csc(N)n3)[C@H]2SC1
inactive: Potency (CAOV3) | Potency (CASKI) | Potency (Es-2) | Potency (HeLa) | Potency (Hek293T) | Potency (JEG-3) | Potency (OV90) | Potency (PA-1) | Potency (SKOV3) | Potency (Tov-21-G) | Potency (Tov112D) | activity, negative = cell killing [1, 5] 7.42% | activity, negative = cell killing ([1]; at 21.2 µM (top of the series), tumour line B) -1.03% | activity, negative = cell killing ([1]; at 21.2 µM (top of the series), tumour line D) -12.5% | Potency (astro)

CCCCCCCCCCCCCCCC(=O)OC(C)C
inactive: Potency (CAOV3) | Potency (CASKI) | Potency (Es-2) | Potency (HeLa) | Potency (Hek293T) | Potency (JEG-3) | Potency (OV90) | Potency (PA-1) | Potency (SKOV3) | Potency (Tov-21-G) | Potency (Tov112D) | activity, negative = cell killing [1, 6] -2.41% | activity, negative = cell killing [1, 7] -2.14% | activity, negative = cell killing [1, 8] -26.7% | activity, negative = cell killing [1, 9] 4.29% | Potency (astro) | max response [2] -0.444% | outcome [3]

CC1(C)S[C@@H]2[C@H](NC(=O)[C@H](N)c3ccccc3)C(=O)N2[C@H]1C(=O)O
inactive: Potency (CAOV3) | Potency (CASKI) | Potency (Es-2) | Potency (HeLa) | Potency (Hek293T) | Potency (JEG-3) | Potency (OV90) | Potency (PA-1) | Potency (SKOV3) | Potency (Tov-21-G) | Potency (Tov112D) | activity, negative = cell killing [1, 6] -7.71% | activity, negative = cell killing [1, 7] 10.7% | activity, negative = cell killing [1, 9] 12.5% | max response [2] -3.75% | outcome [3]

c1ccc(CCNc2nc(-c3ccccc3)cs2)cc1
active: Potency ([1]; tumour line A) 14100 nM
inactive: Potency (CAOV3) | Potency (CASKI) | Potency (Es-2) | Potency (HeLa) | Potency (Hek293T) | Potency (JEG-3) | Potency (PA-1) | Potency (SKOV3) | Potency (Tov-21-G) | Potency (Tov112D) | activity, negative = cell killing [1, 6] -22.5%

O=[N+]([O-])c1ccc(CNc2nc(NCc3cccc(C(F)(F)F)c3)nc3nc[nH]c23)cc1
inactive: Potency (CAOV3) | Potency (CASKI) | Potency (Es-2) | Potency (HeLa) | Potency (Hek293T) | Potency (JEG-3) | Potency (PA-1) | Potency (SKOV3) | Potency (Tov-21-G) | Potency (Tov112D)

O=C(OCc1ccccc1)c1ccccc1
inactive: Potency (CAOV3) | Potency (CASKI) | Potency (Es-2) | Potency (HeLa) | Potency (Hek293T) | Potency (JEG-3) | Potency (OV90) | Potency (PA-1) | Potency (SKOV3) | Potency (Tov-21-G) | Potency (Tov112D) | activity, negative = cell killing [1, 6] -4.23% | activity, negative = cell killing [1, 7] -19% | activity, negative = cell killing [1, 8] -13.2% | activity, negative = cell killing [1, 9] -10.1% | Potency (astro) | max response [2] -3.55% | outcome [3]

[O-][n+]1ccccc1SSc1cccc[n+]1[O-]
active: Potency (CAOV3) 2820 nM | Potency (CASKI) 2510 nM | Potency (Es-2) 1000 nM | Potency (Hek293T) 501 nM | Potency (JEG-3) 2000 nM | Potency (OV90) 1780 nM | Potency (PA-1) 1260 nM | Potency (SKOV3) 794 nM | Potency (Tov-21-G) 1410 nM | Potency (Tov112D) 2820 nM | Potency ([1]; tumour line A) 7080 nM | Potency ([1]; tumour line B) 15800 nM | Potency ([1]; tumour line D) 7080 nM | Potency ([4]; HiBiT) 496 nM | Potency ([4]; Viability) 991 nM
inactive: Potency (HeLa) | activity, negative = cell killing [1, 9] -16.3%

O=C(Nc1ccc2c(c1)CCN(Cc1ncn[nH]1)C2)c1ccccc1-c1ccc(C(F)(F)F)cc1
inactive: Potency (CAOV3) | Potency (CASKI) | Potency (Es-2) | Potency (HeLa) | Potency (Hek293T) | Potency (JEG-3) | Potency (OV90) | Potency (PA-1) | Potency (Tov-21-G) | Potency (Tov112D)

CC(C)OC(=O)c1cc(C(=O)OC(C)C)cc([N+](=O)[O-])c1
inactive: Potency (CAOV3) | Potency (CASKI) | Potency (Es-2) | Potency (HeLa) | Potency (Hek293T) | Potency (JEG-3) | Potency (OV90) | Potency (PA-1) | Potency (Tov-21-G) | Potency (Tov112D) | activity, negative = cell killing ([1]; at 91.6 µM (top of the series), tumour line A) -39.8% | activity, negative = cell killing ([1]; at 91.6 µM (top of the series), tumour line B) -8.41% | activity, negative = cell killing ([1]; at 91.6 µM (top of the series), tumour line D) -19.6% | activity, negative = cell killing ([1]; at 99.2 µM (top of the series), tumour line C) 10.5% | Potency (astro) | max response [2] 14.5% | outcome [3]

Source: PubChem BioAssay (NCATS)
